This is an account of results in PubChem BioAssay (Tox21).

Assay [1] can be described thus: qHTS assay to identify small molecule antagonists of the sonic hedgehog signaling (Shh) pathway (AID 1259369). Note: nearly all actives have a fitted effect of over 45% in size. Note: potency is the fitted concentration of half-maximal effect. In a few lines: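 Conditioned medium drives Shh signalling in 3T3Gli1-Luc cells; compounds in DMSO co-applied, 24hr at 37 C, then luciferase luminescence.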
A general note: In qHTS, concentration-response curves come from the screen itself.

Assay [2] in a line: qHTS assay to identify small molecule agonists of the androgen receptor (AR) signaling pathway in the presence of an antagonist - cell viability counter screen (AID 1259379; active = well fitted curve in the direction sought with a large enough effect in the repeat runs; an effect the other way counts as inactive or inconclusive; note: nearly all actives have a fitted effect of over 25% in size; note: potency is the fitted concentration of half-maximal effect). The method in brief: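 A CellTiter-Fluor read-out measured viability of MDA-kb2 reporter cells (MMTV promoter with AR and GR response elements). Treatment: nilutamide 3.0uM final with compounds at 15 concentrations, 16 hr, 37C, 0% CO2.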

Assay [3] in a line: qHTS assay to identify small molecule agonists of the estrogen receptor beta (ER-beta) signaling pathway - cell viability counter screen (AID 1259380; active = well fitted curve in the direction sought with a large enough effect in the repeat runs; an effect the other way counts as inactive or inconclusive; note: nearly all actives have a fitted effect of over 30% in size; note: potency is the fitted concentration of half-maximal effect). The method in brief: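 Cells used were ER-beta-UAS-bla HEK293T in medium with 2% charcoal-stripped FBS. They were treated for 16 hr at 37C. Viability came from CellTiter-Glo luminescence.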
Assay [4] has as its target Androgen receptor (Homo sapiens) (UniProt P10275). The assay is described as follows: qHTS assay to identify small molecule agonists of the androgen receptor (AR) signaling pathway in the presence of an antagonist (AID 1259381). Note: nearly all actives have a fitted effect of over 15% in size. In a few lines:
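Using human MDA-kb2 cells with an MMTV promoter–luciferase construct (AR and GR response elements), agonist activity is scored under 3.0uM nilutamide (final) co-treatment; 16hr incubation, 37C, luminescence readout via ONE-Glo.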

Assay [5] is described as follows: qHTS assay to identify small molecule antagonists of the estrogen receptor beta (ER-beta) signaling pathway - cell viability counter screen (AID 1259382; active = well fitted curve in the direction sought with a large enough effect in the repeat runs; an effect the other way counts as inactive or inconclusive; note: nearly all actives have a fitted effect of over 55% in size; note: potency is the fitted concentration of half-maximal effect). The method in brief:
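Agonist-stimulated (1nM E2) ER-beta-UAS-bla HEK293T cells are incubated with library compounds for 16 hr at 37C. Cell viability is then assessed in the reporter-assay wells by adding CellTiter-Glo and reading luminescence after 30 min.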

Assay [6] concerns the target Estrogen receptor (Homo sapiens) (UniProt P03372). The experiment in a line: qHTS assay to identify small molecule agonists of the estrogen receptor alpha (ER-alpha) signaling pathway in the presence of an antagonist (AID 1259383). Note: top concentration of the series differs between compounds; nearly all actives have a fitted effect of over 15% in size. In a few lines: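 Using VM7Luc4E2 cells seeded 24hr before treatment, antagonist ICI-182,780 (10.0nM final) was added, followed by compounds at 15 concentrations. Plates incubated 22hr; ONE-Glo luminescence quantified reporter activity.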

Assay [7] in a line: qHTS assay to identify small molecule agonists or antagonists of the thyroid stimulating hormone receptor (TSHR) signaling pathway - wild type cell line counter screen (AID 1259384). The method in brief: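 Wild-type Hek293 cells, 800/well, 18 h at 37C, then compound with Ro20-1724 for 30 min RT. cAMP by HTRF (cAMP-d2/anti-cAMP cryptate), 1 h RT, fluorescence read. 15 concentrations, triplicates.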

Assay [8] concerns the target Thyrotropin receptor (Homo sapiens) (UniProt P16473). The experiment in a line: qHTS assay to identify small molecule antagonists of the thyroid stimulating hormone receptor (TSHR) signaling pathway (AID 1259385). Note: nearly all actives have a fitted effect of over 20% in size. Note: potency is the fitted concentration of half-maximal effect. The method in brief:
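TSHR-HEK293 cells (800/well) plated 18 h, then compounds with Ro20-1724 and TSH at 1.5 ng/mL final, 30 min at room temperature. cAMP quantified by HTRF (cAMP-d2/anti-cAMP-cryptate, 1 h); 15 concentrations in triplicate.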

“And” between values parts separate entries of the source, which are not always exact repeats. Equal entries are not always repeated. Inconclusive results are not listed. The source made the active and inactive calls. Unless noted, calls come from the whole dose curve.

Estrogen receptor (Homo sapiens), sequence (P03372 whole entry, looked up): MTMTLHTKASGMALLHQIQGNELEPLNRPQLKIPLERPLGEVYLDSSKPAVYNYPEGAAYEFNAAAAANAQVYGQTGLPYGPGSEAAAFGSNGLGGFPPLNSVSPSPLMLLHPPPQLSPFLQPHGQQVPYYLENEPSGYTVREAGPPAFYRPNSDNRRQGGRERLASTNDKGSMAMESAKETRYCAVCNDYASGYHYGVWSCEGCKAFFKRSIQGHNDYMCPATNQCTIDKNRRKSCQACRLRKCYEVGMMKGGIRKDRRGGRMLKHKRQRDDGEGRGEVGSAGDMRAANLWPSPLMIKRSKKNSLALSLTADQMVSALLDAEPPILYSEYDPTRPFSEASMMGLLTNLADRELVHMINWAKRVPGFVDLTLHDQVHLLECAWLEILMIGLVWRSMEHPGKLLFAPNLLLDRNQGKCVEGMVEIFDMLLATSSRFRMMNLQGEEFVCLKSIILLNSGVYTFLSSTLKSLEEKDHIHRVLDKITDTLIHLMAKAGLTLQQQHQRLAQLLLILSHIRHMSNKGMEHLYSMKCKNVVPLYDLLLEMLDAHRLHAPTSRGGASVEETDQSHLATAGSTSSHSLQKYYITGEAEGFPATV
Androgen receptor (Homo sapiens), sequence (P10275 whole entry, looked up): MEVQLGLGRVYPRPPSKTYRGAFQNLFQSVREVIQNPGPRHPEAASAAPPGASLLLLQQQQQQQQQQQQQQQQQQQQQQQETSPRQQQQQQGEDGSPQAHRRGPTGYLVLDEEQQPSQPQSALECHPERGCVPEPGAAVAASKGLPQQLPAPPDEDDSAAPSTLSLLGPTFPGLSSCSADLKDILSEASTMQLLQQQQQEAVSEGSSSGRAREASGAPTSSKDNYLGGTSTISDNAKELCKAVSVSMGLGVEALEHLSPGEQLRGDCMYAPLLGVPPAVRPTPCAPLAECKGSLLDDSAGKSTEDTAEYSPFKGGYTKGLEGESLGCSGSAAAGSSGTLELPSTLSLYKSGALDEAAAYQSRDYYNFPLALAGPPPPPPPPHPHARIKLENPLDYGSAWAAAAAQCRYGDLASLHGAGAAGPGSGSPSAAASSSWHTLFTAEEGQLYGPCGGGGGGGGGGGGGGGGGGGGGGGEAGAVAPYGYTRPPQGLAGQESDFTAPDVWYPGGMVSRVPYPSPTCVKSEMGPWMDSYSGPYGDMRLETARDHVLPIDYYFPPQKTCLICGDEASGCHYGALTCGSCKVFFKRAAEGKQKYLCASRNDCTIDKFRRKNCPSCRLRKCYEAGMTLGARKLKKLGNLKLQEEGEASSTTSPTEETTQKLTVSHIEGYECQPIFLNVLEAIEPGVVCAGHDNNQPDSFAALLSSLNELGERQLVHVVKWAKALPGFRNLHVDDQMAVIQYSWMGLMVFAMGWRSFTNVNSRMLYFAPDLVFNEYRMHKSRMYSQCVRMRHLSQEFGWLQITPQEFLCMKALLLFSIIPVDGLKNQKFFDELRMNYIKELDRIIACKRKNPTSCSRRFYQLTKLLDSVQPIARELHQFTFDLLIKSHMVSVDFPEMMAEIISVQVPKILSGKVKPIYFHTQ
Thyrotropin receptor (Homo sapiens), sequence (P16473 whole entry, looked up): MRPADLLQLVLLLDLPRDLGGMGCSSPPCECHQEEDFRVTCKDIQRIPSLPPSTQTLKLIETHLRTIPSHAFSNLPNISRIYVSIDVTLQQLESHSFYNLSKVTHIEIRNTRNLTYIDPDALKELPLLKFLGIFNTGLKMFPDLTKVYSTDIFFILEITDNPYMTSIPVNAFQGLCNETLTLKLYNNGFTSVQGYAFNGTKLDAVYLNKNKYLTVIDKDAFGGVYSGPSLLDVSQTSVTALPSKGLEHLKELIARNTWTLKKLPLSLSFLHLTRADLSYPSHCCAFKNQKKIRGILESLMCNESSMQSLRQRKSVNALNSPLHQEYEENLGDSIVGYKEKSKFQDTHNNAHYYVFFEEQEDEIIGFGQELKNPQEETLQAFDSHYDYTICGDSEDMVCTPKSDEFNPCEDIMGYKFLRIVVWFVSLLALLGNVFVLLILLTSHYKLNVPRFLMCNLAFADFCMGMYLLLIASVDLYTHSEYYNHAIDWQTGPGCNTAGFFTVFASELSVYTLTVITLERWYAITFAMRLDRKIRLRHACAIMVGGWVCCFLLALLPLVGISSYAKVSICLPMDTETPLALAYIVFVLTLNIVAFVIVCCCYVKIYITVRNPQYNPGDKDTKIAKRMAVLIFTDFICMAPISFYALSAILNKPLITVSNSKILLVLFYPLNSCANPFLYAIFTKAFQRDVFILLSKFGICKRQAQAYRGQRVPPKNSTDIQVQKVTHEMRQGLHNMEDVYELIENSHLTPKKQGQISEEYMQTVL

`c1ccsc1`: the Potency entry in assay [1], in assay [2], in assay [3], in assay [5], in assay [6] and in assay [8] was “inactive” throughout. Moreover, the result in assay [4] and in assay [7] was inactive.
As to `C#Cc1ccc(-c2ccccc2F)cc1`, the Potency result in assay [1], in assay [2], in assay [3], in assay [5], in assay [6] and in assay [8] was “inactive” in each case. The call in assay [7] was inactive.
On to `Cc1cc(=O)oc2cc(O)cc(O)c12`, for which the Potency in assay [1] was 21.8 µM (active). Also, the Potency entry in assay [2], in assay [3], in assay [5] and in assay [6] was “inactive” throughout. Further, the result in assay [4] and in assay [7] was inactive.
Consider `CCC(COC(=O)CCS)(COC(=O)CCS)COC(=O)CCS`, for which the Potency result in assay [1], in assay [2], in assay [3], in assay [5], in assay [6] and in assay [8] was “inactive” throughout. Also, the compound was called inactive in assay [7].
In the case of `C=CC(=O)Nc1cc2c(Nc3ccc(F)c(Cl)c3)ncnc2cc1OCCCN1CCOCC1`, the Potency was 1.68 µM (active) in assay [1], 0.841 µM (active) in assay [2], 23.7 µM (active) in assay [3] and 26.6 µM (active) in assay [8]. Besides, the outcome in assay [4] and in assay [7] was inactive. Moreover, the Potency entry in assay [5] and in assay [6] was “inactive” each time.
As for `CCCCCCCCCCCCCC[N+](C)(C)C`, the Potency was 27.3 µM (active) and 531 nM (active) in assay [1]; 33.2 µM (active) and 24.3 µM (active) and 10.6 µM (active) in assay [2]; 26.4 µM (active) and 27.3 µM (active) in assay [3]; 26.4 µM (active) and 30.6 µM (active) and 33.5 µM (active) in assay [5]. Besides, the Potency entry in assay [6] is “inactive”.
Turning to `CC(C)(c1cc(Br)c(OCC(Br)CBr)c(Br)c1)c1cc(Br)c(OCC(Br)CBr)c(Br)c1` (stereo unspecified), the Potency result in assay [1], in assay [2], in assay [3], in assay [5], in assay [6] and in assay [8] was “inactive” in each case. The compound was called inactive in assay [7].
On to `CC[N+](CC)(CC)CCOC(=O)C(C1CCCC1)C1CCCC1`, for which the Potency result in assay [1], in assay [3], in assay [5] and in assay [6] was “inactive” in each case. Moreover, the Potency in assay [2] is 33.5 µM (active).
Turning to `CCCCCC(C)OC(=O)COc1ccc(Cl)c2cccnc12` (stereo unspecified), the Potency in assay [1] and in assay [3] was 54.5 µM (active) each time. For the same compound, the Potency result in assay [2], in assay [5], in assay [6] and in assay [8] was “inactive” throughout. The compound was classed as inactive in assay [7].
Turning to `C=CC(C)(CCC=C(C)C)OC=O` (stereo unspecified), the Potency entry in assay [1], in assay [2], in assay [3], in assay [5], in assay [6] and in assay [8] was “inactive” in each case. The outcome in assay [7] was inactive.
Consider `CCCC(=O)OCOC(=O)C1=C(C)NC(C)=C(C(=O)OC)C1c1cccc(Cl)c1Cl` (stereo unspecified), for which the Potency result in assay [1], in assay [2], in assay [3] and in assay [8] was “inactive” throughout. In addition, the result in assay [4] and in assay [7] was inactive.
As to `Cl[Si](Cl)(c1ccccc1)c1ccccc1`, the Potency result in assay [1], in assay [2], in assay [3], in assay [5], in assay [6] and in assay [8] was “inactive” in each case. Also, the call in assay [7] was inactive.
Take `OC[C@H]1O[C@H](O[C@H]2O[C@H](CO)[C@@H](O)[C@H](O)[C@H]2O)[C@H](O)[C@@H](O)[C@@H]1O`: the Potency entry in assay [1], in assay [2], in assay [3], in assay [5] and in assay [8] was “inactive” each time. Besides, the outcome in assay [4] and in assay [7] was inactive.
With `Cc1c(C)c2c(c(C)c1OC(=O)c1cccnc1)CC[C@@](C)(CCC[C@H](C)CCC[C@H](C)CCCC(C)C)O2`, the Potency result in assay [1], in assay [2], in assay [3], in assay [5], in assay [6] and in assay [8] was “inactive” in each case. Besides, the outcome in assay [7] was inactive.
`Nc1nc(N)nc(-c2cc(Cl)ccc2Cl)n1`: the Potency result in assay [1], in assay [2], in assay [3] and in assay [5] was “inactive” throughout.
As for `CCCCCCOC(=O)C(C)CC` (stereo unspecified), the Potency result in assay [1], in assay [2], in assay [3], in assay [5] and in assay [8] was “inactive” each time. The result in assay [4] and in assay [7] was inactive.
On to `Cc1ccc(C)cc1`, for which the Potency entry in assay [1], in assay [2], in assay [3], in assay [5] and in assay [6] was “inactive” throughout. For the same compound, in assay [4], the outcome was inactive.
For the compound `CCCCCc1ccc(Cl)cc1`, the Potency result in assay [1], in assay [2], in assay [3], in assay [5], in assay [6] and in assay [8] was “inactive” throughout. For the same compound, the compound was called inactive in assay [7].
Take `O=S(=O)(O)c1ccc(Nc2nc(Nc3ccc(/C=C/c4ccc(Nc5nc(Nc6ccc(S(=O)(=O)O)cc6)nc(N(CCO)CCO)n5)cc4S(=O)(=O)O)c(S(=O)(=O)O)c3)nc(N(CCO)CCO)n2)cc1`: the Potency entry in assay [1], in assay [2], in assay [3], in assay [5], in assay [6] and in assay [8] was “inactive” each time. In addition, the result in assay [4] and in assay [7] was inactive.
Take `Nc1ccc(C(=O)O)c(O)c1`: the Potency entry in assay [1], in assay [2], in assay [3], in assay [5] and in assay [8] was “inactive” in each case. Also, the outcome in assay [4] and in assay [7] was inactive.
Regarding `CC1=CCC(=C(C)C)CC1`, the Potency entry in assay [1], in assay [2], in assay [3], in assay [5] and in assay [6] was “inactive” in each case.
On to `CC(C)=CCNc1ncnc2c1ncn2[C@@H]1O[C@H](CO)[C@@H](O)[C@H]1O`, for which the Potency in assay [1] was 2.98 µM (active); in assay [3], 13.3 µM (active); in assay [5], 11.9 µM (active). For the same compound, the Potency result in assay [2], in assay [6] and in assay [8] was “inactive” in each case. For the same compound, the outcome in assay [4] and in assay [7] was inactive.
On to `O=c1oc2cc(O)ccc2c2oc3cc(O)ccc3c12`, for which the values for the Potency in assay [1] and in assay [3] were 13.1 µM (active) and 37 µM (active), respectively. The Potency result in assay [2] and in assay [5] was “inactive” in each case.
On to `COc1cc(S(=O)(=O)O)c(C)cc1N=Nc1c(O)ccc2cc(S(=O)(=O)O)ccc12`, for which the Potency entry in assay [1], in assay [3], in assay [5] and in assay [6] was “inactive” throughout. Besides, the Potency in assay [2] was 27.3 µM (active).
